This passage reports activity change and outcome results from PubChem BioAssay AID720617 (Broad Institute, 2013).

The test can be described thus: CCRF-CEM leukemia cell cytotoxicity, late-stage follow-up, mechanism study for HRAS target identification, Alamar Blue fluorescence, several timepoints, dry powder (AID 720617). Conditions: CCRF-CEM viability; activity change: measured here: 8 h treatment viability, at 35 µM, stronger effect = lower value; 48 h, at 35 µM (top of the series).

Results filed as inconclusive are left out. Active and inactive are the calls of the source.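 How the source made its calls: active means active at all three treatment times, each with half-maximal potency within twice the top valid dose, signal falling; inconclusive means treatment times disagree on the call; inactive means inactive at all three times, including opposite responses.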

Turning to `Cc1onc(C(=O)N2CCN(C(c3ccncc3)c3ccncc3)CC2)c1[N+](=O)[O-]`, the activity change is -0.515% and the result was inactive.

Consider `CCC(=O)N(c1ccc(OC)c(Cl)c1)C(C(=O)NCCc1ccccc1)c1cccs1` (centres undefined), for which the activity change was found to be 6.85% and the result was inactive.
